{
  "source": "PubChem BioAssay (NCATS)",
  "note": "Results filed as inconclusive are left out. Active and inactive are the calls of the source. Calls come from the whole dose curve; as a rule, active = well fitted inhibition curve with a large enough effect; inconclusive = small, poorly fitted or top-dose-only effect; inactive = no such curve, though single readings can be large or run the other way. % is set by controls: 0 for no effect and ±100 for the full control effect; potency is the fitted concentration of half-maximal effect.",
  "data": [
    {"test_system": "Zika virus NS2B-NS3 protease (unlinked complex)", "assay": "Primary screen GU Rhodamine qHTS for Zika virus inhibitors: Unlinked NS2B-NS3 protease assay (AID 1347159); note: nearly all actives have a fitted effect of over 60% in size", "conditions": "Recombinant ZIKV NS2B-NS3 protease, Rhodamine110 substrate fluorescence; series mostly up to 107 µM; activity change, negative = inhibition: at the top concentration", "outline": "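Buffer 10 mM Tris-HCl pH 8.0, 0.01% Tween 20. Unlinked protease 25 nM; compound preincubation 15 min, RT, protected from light. Substrate Rhod110, 1.5 microM; ~15% conversion in 15 min.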", "values": [
      {"compound": "C[C@]12CC[C@H]3[C@@H]([C@H](O)CC4=CC(=O)CC[C@@]43C)[C@@H]1CC[C@@H]2O", "activity change, negative = inhibition": "13.1% (inactive)"},
      {"compound": "CCCCCOc1cc2c(cc1-c1cc(/C=C/C(=O)O)ccc1O)C(C)(C)CCC2(C)C", "Potency": "2.51 µM (active)"},
      {"compound": "CN1[C@H]2C[C@H](OC(=O)[C@H](CO)c3ccccc3)C[C@@H]1[C@@H](O)C2", "activity change, negative = inhibition": "-18.4% (inactive)"},
      {"compound": "COC(=O)C1(C)CCC(O)C2(C)c3cc(O)c(C(C)C)cc3C(O)C(OC(C)=O)C12", "note": "(stereo unspecified)", "activity change, negative = inhibition": "-25.4% [at 57.1 µM] (inactive)"},
      {"compound": "CC[C@H]1CN2CC[C@H]1C[C@H]2[C@H](O)c1ccnc2ccc(OC)cc12", "activity change, negative = inhibition": "6.62% (inactive)"},
      {"compound": "C/C=C(\\C)C(=O)OC1C(C)OC(OC2C(C)OC(OC3CCC4(C)C(=CCC5C4CCC4(C)C(C(C)OC6OC(COC7OC(CO)C(O)C(O)C7O)C(O)C(O)C6O)CCC54O)C3)CC2OC)C(O)C1OC", "note": "(stereo unspecified)", "activity change, negative = inhibition": "15.8% [at 32.5 µM] (inactive)"},
      {"compound": "CCN1C[C@]2(COC(=O)c3ccccc3N3C(=O)C[C@H](C)C3=O)CC[C@H](OC)[C@@]34[C@@H]5C[C@H]6[C@H](OC)[C@@H]5[C@](O)(C[C@@H]6OC)[C@](O)([C@@H](OC)[C@H]23)[C@@H]14", "activity change, negative = inhibition": "-12.1% (inactive)"},
      {"compound": "C=C(C)[C@H]1O[C@H]2CC[C@@]3(C)[C@@](O)(CC[C@H]4[C@@H]5OC(C)(C)[C@H]6C[C@@H]7C(=C)Cc8c(Cl)cc9[nH]c(c5c9c8[C@@]76O)[C@@]43C)[C@]23O[C@@H]3[C@H]1O", "activity change, negative = inhibition": "-4.9% [at 32.5 µM] (inactive)"},
      {"compound": "CN1CCC[C@@H]1Cc1c[nH]c2ccc(Nc3ncccc3[N+](=O)[O-])cc12", "activity change, negative = inhibition": "24.5% (inactive)"},
      {"compound": "COC1=CC(=O)O[C@@H](CCc2ccccc2)C1", "activity change, negative = inhibition": "33.2% (inactive)"},
      {"compound": "CCC(C)(OC(C)=O)C(=O)O[C@H]1[C@H](OC(C)=O)C[C@@H]2[C@@](C)([C@@H]3C[C@H]4C=CO[C@H]4O3)[C@H](C)C[C@H](OC(C)=O)[C@@]2(COC(C)=O)[C@@]12CO2", "note": "(stereo partly specified)", "activity change, negative = inhibition": "-1.36% [at 32.5 µM] (inactive)"}
    ]}
  ]
}
